Laboratory results as given in PubChem BioAssay (Tox21).
Inconclusive results are not listed. Calls of active or inactive are those of the source. The call rests on the fitted dose curve; in most records, active means well fitted activation curve with a large enough effect in the signal ratio in the repeat runs (not every such curve was filed as active); inconclusive means weak or mixed curves, or effect the other way; inactive means flat fitted curve, though single readings scatter; the % refers to the signal ratio.
On the % scale 0 is the no-effect control and ±100 the full control effect.

Assay: qHTS assay to identify small molecule agonists of the endoplasmic reticulum stress response signaling pathway (AID 1159516)
Details: ESRE-bla HeLa, ER stress beta-lactamase reporter, 5 h; series mostly up to 61 µM
Text: National Center for Advancing Translational Sciences [NCATS]
NIH Chemical Genomics Center [NCGC]
U.S. Environmental Protection Agency [EPA]
National Institutes of Environmental Health Sciences [NIEHS]
National Toxicology Program [NTP]
U.S. Food and Drug Administration [FDA]
Endoplasmic Reticulum (ER) plays an important role in cellular signaling, protein folding/maturation, stress response, lipid biosynthesis, calcium storage and release etc. Under stress conditions, proteins in ER misfold or unfold, and leading to the expression of ER stress responsive genes. ER stress has been associated with a variety of pathophysiological conditions such as cancer, inflammation, neurodegenerative diseases, diabetes, ischemic heart disease etc. To identify the compounds that induce ER stress response, an ER stress reporter cell line, CellSensor ESRE-bla HeLa (Life Technologies, Carlsbad, CA) containing a beta-lactamase reporter gene under control of the Endoplasmic reticulum Stress Response Element (ESRE) was used to screen Tox21 10K compound library.
Tox21 Assay Protocol Summary:
ESRE-bla HeLa cells were dispensed at 1,500 cells/6 uL of assay medium per well into black wall/clear-bottom 1536-well plates using a Multidrop Combi (ThermoFisher Scientific, Waltham, MA) dispenser. After the assay plates were incubated at 37 C and 5% CO2 for an overnight, 23 nL of compounds dissolved in DMSO, positive controls or DMSO only was transferred to the assay plate by a Pintool station (Kalypsys, San Diego, CA). The assay plates were incubated at 37 C and 5% CO2 for 5 hr. One uL of LiveBLAzer B/G FRET substrate (Life Technologies) was added using a Flying Reagent Dispenser (Aurora Discovery, San Diego, CA) and the plates were incubated at room temperature for 2 hr. Fluorescence intensity (405 nm excitation, 460 nm and 530 nm emissions) was measured using an Envision plate reader (PerkinElmer, Shelton, CT).
With `C=CCCCCCCCCCCCCCCCC` the activation was 3.12% [at 6.95 µM] (inactive).
For `CC1CC(O)CC(C)(C)C1` (stereo not given), the outcome was “inactive”.
For `COc1ccc(C(=O)c2cccc(O)c2)c(OC)c1`, the outcome was “inactive”.
With `Fc1c(F)c(F)c(Br)c(F)c1F` the outcome was “inactive”.
In the case of `COc1cc2c(N3CCN(C(=O)Nc4ccc(OC(C)C)cc4)CC3)ncnc2cc1OCCCN1CCCCC1`, the outcome is reported as “inactive”.
In the case of `Cc1ccnc2ccccc12`, the outcome is reported as “inactive”.
For `NC(=O)N(O)[C@@H]1C=C[C@H](Oc2cccc(Oc3ccc(F)cc3)c2)C1`, the outcome was “inactive”.
For `COC(=O)[C@@H]1CC2=CC(=O)CC[C@]2(C)[C@@]23O[C@@H]2C[C@@]2(C)[C@@H](CC[C@@]24CCC(=O)O4)[C@H]13`, the outcome was “inactive”.
With `CN1C(=O)CC(C)(c2ccccc2)C1=O` (stereo not given) the outcome was “inactive”.
With `[O]=[Bi]` the activation was -0.917% [at 6.95 µM] (inactive).
For `CO[C@H]1O[C@H](CO)[C@@H](O)[C@H](O)[C@H]1O`, the outcome was “inactive”.
For `Cc1cc(O)c(C(C)C)cc1Cl`, the outcome was “inactive”.
For `O=C(O)c1snc(Cl)c1Cl`, the outcome was “inactive”.
In the case of `CC(C)=CC=O`, the outcome is reported as “inactive”.
In the case of `CNC(=S)NC`, the outcome is reported as “inactive”.
In the case of `OC(CCCN1CCCCC1)(c1ccccc1)c1ccccc1`, the outcome is reported as “inactive”.
With `COc1cc2[nH]c(=O)[nH]c(=O)c2cc1OC` the outcome was “inactive”.
With `CCc1c2c(nc3ccc(OC(=O)N4CCC(N5CCCCC5)CC4)cc13)-c1cc3c(c(=O)n1C2)COC(=O)[C@]3(O)CC` the outcome was “inactive”.
With `O=C(CS)OCCOC(=O)CS` the outcome was “inactive”.
For `CCN(CC)CCNC(=O)c1ccc(NC(C)=O)cc1`, the outcome was “inactive”.
With `C=C(C)C(=O)OCCOC(=O)CC(C)=O` the outcome was “inactive”.
With `CCC(C)(O)CCC=C(C)C` (stereo not given) the outcome was “inactive”.
For `Cc1oc(C)c(C(=O)Nc2ccccc2)c1C`, the outcome was “inactive”.
With `C/C(=N/NC(=O)c1ccncc1)C(=O)O` the outcome was “inactive”.
In the case of `CC(Cl)C(Cl)Cl` (stereo not given), the outcome is reported as “inactive”.
For `CC1CC(=O)NN=C1c1ccc(NCC(C)(C)NCC(O)COc2cc(Cl)ccc2C#N)cc1` (stereo not given), the outcome was “inactive”.
In the case of `Cc1cc(O)c2c(O)c3c(O)cccc3cc2c1`, the outcome is reported as “inactive”.
In the case of `CC(CCc1ccc2c(c1)OCO2)NN` (stereo not given), the outcome is reported as “inactive”.
In the case of `CCCCCCCCCCCC(=O)[O][Sn]([CH2]CCC)([CH2]CCC)[O]C(=O)CCCCCCCCCCC`, the outcome is reported as “inactive”.
With `CCCCOC(=O)CCS` the outcome was “inactive”.
For `C=CCOC(=O)/C=C\C(=O)OCC=C`, the outcome was “inactive”.
For `O=C(O)c1cccnc1C(=O)O`, the outcome was “inactive”.
In the case of `CCOC(=O)C(C)Oc1ccc(Oc2nc3ccc(Cl)cc3o2)cc1` (stereo not given), the outcome is reported as “inactive”.
With `O=c1[nH]c2ccc(S(=O)CCN3CCC(Cc4ccc(F)cc4)CC3)cc2o1` (stereo not given) the outcome was “inactive”.
With `Cc1cc(C(=C2C=CC(=Nc3ccc(S(=O)(=O)O)cc3S(=O)(=O)O)C=C2)c2ccc(Nc3ccc(S(=O)(=O)O)cc3)cc2)ccc1N` the outcome was “inactive”.
For `CC(C)CCCC(=O)O`, the outcome was “inactive”.
In the case of `CCCOCCOCCO`, the outcome is reported as “inactive”.
For `CC(C)C(OC(=O)c1ccccc1)C(C)(C)COC(=O)c1ccccc1` (stereo not given), the outcome was “inactive”.
With `CC[C@@H]([C@H](C)O)n1ncn(-c2ccc(N3CCN(c4ccc(OC[C@@H]5CO[C@@](Cn6cncn6)(c6ccc(F)cc6F)C5)cc4)CC3)cc2)c1=O` the outcome was “inactive”.
In the case of `CCC(C(=O)OCCN(CC)CC)c1ccccc1` (stereo not given), the outcome is reported as “inactive”.
